# Experimental data from publication PMC6792352, “Limited Chemical Structural Diversity Found to Modulate Thyroid Hormone Receptor in the Tox21 Chemical Library” (Environmental Health Perspectives, 2019).
# Where a name gives a salt, the structure may show the parent alone. Read-outs that look alike come from different tables or passages of the source.
# Tested on: thyroid hormone receptor (endogenous TRα and TRβ)
# Set-up: species or system GH3-TRE-Luc (rat pituitary); GH3-TRE-Luc luciferase reporter, antagonist mode against 1 nM T3, loss of signal, qHTS
# [1] = read-out: Average AC50 (uM) GH3-TRE-Antag, antagonist mode, 1 nM T3, no GH3 cytotoxicity hit
# [2] = read-out: Average AC50 (uM) GH3-TRE-Antag, antagonist mode, 1 nM T3, no GH3 cytotoxicity hit, Average AC50 (uM) GH3-TRE-Antag, 24 h
Structure (SMILES),AC50 [1] [µM],AC50 [2] [µM]
CCOC(=O)c1c(N)sc2c1CCN(Cc1ccccc1)C2 [Tinoridine],37.8,–
N#CC(c1ccc(Cl)cc1)c1c(Cl)cc(-n2ncc(=O)[nH]c2=O)cc1Cl (stereo not shown) [Diclazuril],4.7,–
O=C(N/N=C/c1ccc([N+](=O)[O-])o1)c1ccc(O)cc1 [Nifuroxazide],13.7,–
CC1(C)NC(=O)N(c2ccc([N+](=O)[O-])c(C(F)(F)F)c2)C1=O [Nilutamide],38.5,–
CC(=O)[C@H]1CC[C@H]2[C@@H]3C=CC4=CC(=O)CC[C@@]4(C)[C@@H]3CC[C@]12C [Dydrogesterone],9.99,–
CCCC[C@H](CC)COC(=O)/C=C/c1ccc(OC)cc1 [Octinoxate],> 50,–
CCCCCCCCCCCCOS(=O)(=O)O [Ammonium dodecyl sulfate],–,80.2
Nc1ccc2cc3ccc(N)cc3nc2c1 [Proflavin hydrochloride],–,3.25
CCCCCCn1cc[n+](C)c1 [1-Hexyl-3-methylimidazolium chloride],–,65.3
CCCCCC[n+]1ccccc1 [1-Hexylpyridinium trifluoromethanesulfonate],–,45.4
